In the library only some 5.4% were active in any assay of this set; here they are far more common.
CSC inhib: cancer stem cell viability inhibitors, primary screen, luminescence. inhibition, % at 7.5 µM. 1.1% of 300,000 active. cancer stem cell-like cells viability; in the data active means inhibition above about 75%; tested in HMLE shEcad cells
Mdm2-MdmX inh: inhibitors of human Mdm2-MdmX association, primary screen, cell-based, luminescence, split luciferase, SaOS-2, uHTS | inhibition, % at 8 µM | AID 485346, 2010 | Protein Mdm4 (Homo sapiens) + E3 ubiquitin-protein ligase Mdm2 (Homo sapiens), … | 3% of 330,000 active | SaOS-2 split-luciferase Mdm2/MdmX complementation;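 active means inhibition of at least 50% at 8 µM in the primary screen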
Target sequence (O15151 whole entry, looked up): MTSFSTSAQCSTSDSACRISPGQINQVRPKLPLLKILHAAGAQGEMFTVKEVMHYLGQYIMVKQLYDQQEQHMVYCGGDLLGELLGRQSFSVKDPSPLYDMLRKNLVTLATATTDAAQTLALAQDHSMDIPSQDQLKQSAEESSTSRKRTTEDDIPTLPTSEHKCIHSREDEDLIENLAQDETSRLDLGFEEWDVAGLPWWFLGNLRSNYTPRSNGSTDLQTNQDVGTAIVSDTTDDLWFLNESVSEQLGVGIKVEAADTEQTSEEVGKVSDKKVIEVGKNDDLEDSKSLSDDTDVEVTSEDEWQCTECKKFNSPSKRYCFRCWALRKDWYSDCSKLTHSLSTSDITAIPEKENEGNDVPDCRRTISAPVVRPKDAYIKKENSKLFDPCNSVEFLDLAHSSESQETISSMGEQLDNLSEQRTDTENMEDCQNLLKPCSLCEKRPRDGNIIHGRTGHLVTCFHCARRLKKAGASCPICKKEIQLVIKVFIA
Target sequence (Q00987 whole entry, looked up): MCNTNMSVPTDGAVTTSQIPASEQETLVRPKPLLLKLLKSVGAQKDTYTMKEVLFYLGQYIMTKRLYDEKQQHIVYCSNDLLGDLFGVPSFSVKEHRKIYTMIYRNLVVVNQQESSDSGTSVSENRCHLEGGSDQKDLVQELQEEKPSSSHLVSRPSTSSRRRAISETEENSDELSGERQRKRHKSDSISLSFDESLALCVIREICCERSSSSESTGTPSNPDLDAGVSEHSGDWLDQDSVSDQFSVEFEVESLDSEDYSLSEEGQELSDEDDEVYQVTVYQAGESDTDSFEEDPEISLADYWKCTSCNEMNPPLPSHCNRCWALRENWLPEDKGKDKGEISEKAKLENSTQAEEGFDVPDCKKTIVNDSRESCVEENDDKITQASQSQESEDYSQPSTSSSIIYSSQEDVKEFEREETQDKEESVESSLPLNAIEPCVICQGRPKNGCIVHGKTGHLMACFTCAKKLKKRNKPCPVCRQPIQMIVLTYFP
Beta apoptosis: inhibitors of cytokine-induced beta cell apoptosis, primary screen, luminescence; INS-1E cytokine-induced death, ATP luminescence, 48 h; percent of positive-control rescue, neutral wells zero; protection from apoptosis, % (test concentration not listed); 0.8% of 300,000 active;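 active means Every replicate reaches about 75%, or at least half do and their mean reaches it too, limit read from the data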;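 further: higher means more ATP so stronger rescue from cytokine killing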
SKKanGAS inh: S. pyogenes SKKanGAS growth inhibitors in kanamycin, primary screen, streptokinase expression inhibitor project, SKKanGAS strain, BacTiter-Glo luminescence; 6 h; inhibition, % at 7.5 µM; 1.3% of 300,000 active; AID 1662, 2009;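 active means mean replicate score, as percent of positive control median, at least 50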;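 further: strain carries kanamycin resistance gene driven by streptokinase promoter and grows in 40 µg/ml kanamycin; loss of luminescence reflects streptokinase promoter inhibition or plain growth inhibition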
Calb FLC: C. albicans growth inhibition with fluconazole, primary screen, CaCi-2 strain, Alamar Blue fluorescence; C. albicans CaCi-2 (fluconazole-resistant clinical isolate) + fluconazole, 48 h; growth inhibition, % (no concentration beside the values); 0.57% of 300,000 active;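 active means growth inhibition above about 58% in most replicates, limit read from the data, passing the limit was not always enough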;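 further: all wells also contain fluconazole at 8 µg/ml as a sub-toxic cotreatment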
MPTP inh: mitochondrial permeability transition pore inhibitors, primary screen, biochemical, isolated mouse mitochondria, absorbance. Ca2+ swelling absorbance, 30 min. inhibition, % at 10 µM. 1.4% of 360,000 active. AID 602449, 2012;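 active means inhibition of 50% or more, scaled per plate between neutral and stimulator controls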
Hits are given with their value; i = inactive; nt = no result shown.

SMILES	CSC inhib	Mdm2-MdmX inh	Beta apoptosis	SKKanGAS inh	Calb FLC	MPTP inh
CN(CC(=O)Nc1cccnc1Cl)S(=O)(=O)c1ccc(Cl)cc1	i	i	i	i	i	i
O=C(Nc1ccccc1SCC1CSc2nc3ccccc3c(=O)n21)c1ccccc1Cl (configuration not stated)	i	i	i	i	i	i
CCCn1c(C(CO)Nc2nc(-c3cccc(Br)c3)cs2)nc2ccccc21 (configuration not stated)	i	i	i	96	i	i
CCn1c(-c2cc(-c3ccc(C)c(C)c3)nc3ccccc23)n[nH]c1=S	i	i	i	i	i	nt
C[C@@H](NC(=O)c1nc[nH]c1C(=O)N[C@@H](Cc1ccccc1)C(=O)OC(C)(C)C)c1ccccc1	i	i	i	84	i	i
CCOc1ccccc1N(CC(=O)NC(C)(C)C)C(=O)c1ccc(CN2CCOCC2)o1	i	i	nt	i	i	i
CCOc1ccc(-n2c(SCC(=O)NCc3ccco3)nnc2-c2c[nH]c3ccccc23)cc1	i	i	i	i	i	i
CN(C)c1nc(Nc2ccc(F)cc2)nc(Oc2ccc(F)cc2)n1	i	i	nt	i	i	i
CCOc1cccc(-c2cc(-c3n[nH]c(=S)n3CC)c3ccccc3n2)c1	i	i	i	i	69	i
C/C(CC(=O)Nc1cc(Cl)ccc1C)=N\NC(=O)C(=O)N1CCCC1	i	i	i	i	i	i
Fc1cccc(/C=N/Nc2nc3ccccc3[nH]2)c1	i	i	i	i	i	nt
CCOc1ccc(C(=O)CCC(=O)N(CC)CC(=O)NCc2ccc(Cl)cc2)cc1	i	i	i	i	i	i
Cc1ccc(NC(=O)NCc2ccccn2)c(C)c1	i	i	i	nt	95	i
COc1cccc(OCCCOc2ccccc2C(C)C)c1	i	i	i	i	i	i
Cc1ccc(/C=C/C(=O)NCCc2ccccc2)o1	75	i	i	i	i	i
Cc1ccc([N+](=O)[O-])cc1-c1ccc(/C=N/NC(=O)c2cc3c(ccc4ccccc43)o2)o1	i	i	i	i	i	i
CCOc1ccc(-c2[nH]ncc2Oc2cccc(OC)c2)c(O)c1	i	i	i	i	i	i
Cc1nn(-c2nc3ccccc3[nH]2)c(N)c1-c1ccc(Cl)cc1	i	i	i	68	i	i
Oc1ccc(/C=N/Nc2ccccc2)cc1	i	i	i	i	i	i
COc1ccc(C)cc1CN1C(=O)c2ccccc2C1=O	i	i	i	i	i	i
Cc1ccc(-c2nn(-c3ccccc3)cc2/C=N/O)cc1	i	i	i	58	i	i
CC(=O)c1cc(C#N)c(N2CCCC2)nc1C	nt	i	i	i	93	i
O=C(CCNC(=O)c1ccc(Cl)cc1)Nc1cccc(S(=O)(=O)N2CCCCCC2)c1	i	i	i	i	nt	i
CCc1cc2cccc(C)c2nc1SCC(=O)c1ccc(NC(C)=O)cc1	121	i	i	i	i	i
CC1(C)NS(=O)(=O)Oc2ccccc21	i	i	i	i	i	i
SMILES	CSC inhib	Mdm2-MdmX inh	Beta apoptosis	SKKanGAS inh	Calb FLC	MPTP inh
COc1cccc(C2/C(=C(/O)c3ccc(C)cc3)C(=O)C(=O)N2Cc2ccco2)c1 (configuration not stated)	i	i	i	i	94	i
Clc1ccc(-c2ccc(CNCc3ccccn3)o2)cc1	i	i	i	57	i	i
CC(C)CCNC(=O)NC(=O)CSc1nnc(-c2ccccc2F)n1N	i	i	i	i	i	i
CCOC(=O)c1c(CN2CCN(CC#N)CC2)n(C)c2cc(Br)c(OC)cc12	i	i	i	i	i	i
Cc1ccc(S(=O)(=O)CC(C)N2CCOCC2)c(S(=O)(=O)CC(C)N2CCOCC2)c1 (configuration not stated)	i	i	nt	i	103.0	i
COc1ccc2sc(N(CCN(C)C)C(=O)/C=C/c3cccs3)nc2c1	i	i	i	i	i	i
CCOC(=O)c1ccc(NC(=O)c2ccc(CO)c(C(=O)NC3CCN(C(=O)OCC)CC3)c2)cc1	i	i	i	i	104	i
O=C(COc1ccc(S(=O)(=O)N2CCCCC2)cc1)Nc1ccccc1F	i	i	i	i	i	i
Cc1nn(C)cc1C(C(=O)NC1CCCCC1)N(Cc1ccccc1Cl)C(=O)c1cnccn1 (configuration not stated)	i	i	i	i	78	i
O=C(c1ccc(C#CC2(O)CCCCC2)cc1)N1CCN(Cc2ccccc2)CC1	i	i	i	i	i	i
COc1ccc(-c2nn(-c3ccccc3)cc2/C=C2/SC(=S)N(CCC(=O)O)C2=O)cc1	i	i	i	83	i	i
N=C1/C(=C/c2ccc(-c3cccc(C(=O)O)c3)o2)C(=O)N=C2SC=C(c3ccccc3)N12	i	i	i	79	i	i
Cn1c(=O)c2c(nc(NCCc3ccccc3)n2Cc2ccc(F)cc2)n(C)c1=O	i	i	i	i	i	i
N#Cc1ccccc1CN1C(=O)S/C(=C/c2cccn2-c2ccc(C(=O)O)cc2)C1=O	i	i	i	57	i	i
COc1ccc(/C=C2\Sc3ccc(C(=O)NCC4CCCO4)cc3N(C)C2=O)cc1 (configuration not stated)	i	i	i	91.8	i	i
CCOC(=O)c1c(NC(=O)CSc2c[nH]c3ccccc23)sc2c1CCCC2	i	i	i	i	i	i
Cc1cccc(CNc2ccc(S(=O)(=O)N3CCCCC3)cc2)c1	nt	i	101.3	nt	nt	i
Cc1nnc(SCc2c(Cl)cccc2Cl)n(N)c1=O	i	i	i	i	i	i
COC(=O)[C@@]1(Cc2ccc(F)cc2)[C@H]2C(CC(=O)C(=O)N3CCCC3)C(=O)C[C@H]2CN1C(=O)c1ccccc1 (some centres not stated)	nt	nt	nt	nt	nt	i
COc1ccc(/C=N/Nc2nc(Nc3ccccc3)nc(N3CCCC3)n2)cc1	i	i	nt	56	i	i
COc1ccc(-n2c(-c3cccc(C)c3[N+](=O)[O-])n[nH]c2=S)cc1	i	i	i	i	74	i
Cc1nn2c([nH]c(=O)c3ccccc32)c1C=O	i	i	i	i	83	i
CCOc1ccc(NC(=O)CN2CC(c3ccccc3)CC2=O)cc1 (configuration not stated)	i	i	i	i	i	i
O=C(Nc1nnc(-c2ccccn2)o1)c1cccc(Br)c1	i	i	i	67	i	i
O=C(NC(Cc1ccccc1)C(=O)N1CCc2ccccc2C1)c1ccccc1 (configuration not stated)	i	i	i	i	i	i
O=C(CSc1nc2c(cnn2-c2ccccc2)c(=O)[nH]1)N1N=C(c2cccs2)CC1c1ccc(F)cc1 (configuration not stated)	i	i	i	51	i	i

High-throughput results: PubChem BioAssay, several laboratories
